# Bioassay records from PubChem BioAssay.
# MITF primary = blocks human microphthalmia-associated transcription factor | inhibition, % at 2.6 µM | AlphaScreen MITF homodimerization, bead proximity signal | hit rate 0.91% among 650,000; in the data active = inhibition above about 50%;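 also: 0% = vehicle wells with protein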
# GPR151 activ = activators of human GPR151; AID 1508602; hit rate 1% among 650,000; PathHunter beta-arrestin GPR151 cells, luminescence; activation, % at 11.2 µM; in the data active = activation above about 4.9%;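 also: 0% = median of compound wells and 100% = cells with positive control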
# FBW7 act = human FBW7 E3 ligase activation, primary screen | Q969H0 | AlphaScreen FBW7–phospho-cyclin E peptide binding, activator screen | normalized activity (activation), % at 26.1 µM | hit rate 0.13% among 650,000 | AID 1259310; in the data active = normalized activity above about 1.9%;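 also: purified mutant Fbw7 with reduced substrate affinity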
# Target sequence (Q969H0 whole entry, looked up): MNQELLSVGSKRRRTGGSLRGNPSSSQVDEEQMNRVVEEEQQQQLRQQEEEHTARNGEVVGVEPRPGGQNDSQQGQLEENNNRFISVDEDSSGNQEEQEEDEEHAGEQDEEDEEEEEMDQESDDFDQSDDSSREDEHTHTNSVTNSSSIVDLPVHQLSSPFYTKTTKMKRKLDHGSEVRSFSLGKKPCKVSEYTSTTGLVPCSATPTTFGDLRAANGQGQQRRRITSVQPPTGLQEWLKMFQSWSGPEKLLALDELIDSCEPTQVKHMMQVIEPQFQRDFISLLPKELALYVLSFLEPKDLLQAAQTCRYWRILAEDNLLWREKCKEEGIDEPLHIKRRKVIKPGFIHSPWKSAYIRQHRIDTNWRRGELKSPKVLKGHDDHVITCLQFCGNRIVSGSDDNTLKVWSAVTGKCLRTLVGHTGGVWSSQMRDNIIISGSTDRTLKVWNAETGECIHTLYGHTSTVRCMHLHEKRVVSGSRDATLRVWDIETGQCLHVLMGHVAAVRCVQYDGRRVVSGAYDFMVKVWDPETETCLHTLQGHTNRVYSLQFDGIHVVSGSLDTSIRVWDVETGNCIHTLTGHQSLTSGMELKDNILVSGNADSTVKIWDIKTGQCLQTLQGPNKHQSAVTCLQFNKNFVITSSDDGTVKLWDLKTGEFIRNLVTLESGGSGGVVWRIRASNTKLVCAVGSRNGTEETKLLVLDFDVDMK
# TEAD-YAP block = TEAD-YAP interaction inhibition; HEK-TIYL cells, TEAD-Gal4/YAP UAS-luciferase luminescence; inhibition, % at 9.12 µM; hit rate 1.4% among 640,000; in the data active = inhibition above about 32%;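 also: 0% = median of test compound wells and 100% = reference inhibitor wells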
# * marks the source's active call; other numbers are inactive results. Rows were chosen to be rich in hits. Some 3.5% of all compounds tested hit in one or more screens of this group.
SMILES,MITF primary,GPR151 activ,FBW7 act,TEAD-YAP block
Fc1ccc(-c2nc3cc(Cl)c(Cl)cc3nc2-c2ccc(F)cc2)cc1,8.5,0.2,0.5,3.7
CC(C)CNC(=O)c1ccc2c(c1)CC(c1nc3ncc(-c4ccnc(N)n4)cc3[nH]1)CO2 (configuration not stated),27.0,1.8,0.2,-3.2
CC(C)c1ccc2oc(-c3cccc(N)c3)nc2c1,2.5,-7.1,0.1,65.0*
Cc1ccc(OCC(=O)Nc2ccc(Cl)cn2)c(Br)c1,-6.2,-1.9,0.0,40.1*
Cc1ccc(NS(=O)(=O)c2cc(C(=O)Nc3ccccc3)ccc2Br)cc1,-5.8,1.3,-0.1,38.7*
N#CCCN(N)C(=S)Nc1ccc(F)cc1,1.8,1.8,0.0,-2.0
COc1ccccc1NC(=O)CSc1nc(O)c(CC(C)C)c(=O)[nH]1,0.3,0.1,-0.3,6.7
Cc1ccc2nc(-c3cc4ccccc4oc3=N)[nH]c2c1,-28.2,-7.3,0.0,93.3*
CC1(C)CC(=O)C2=C(C1)Nc1ccccc1N1C(=O)c3ccccc3C21 (configuration not stated),-5.2,-0.1,-0.1,-15.8
CN1CCN(c2ccc(-c3nc(NC4CC4)c4ncn(-c5ccsc5)c4n3)cc2)CC1,5.0,0.7,-0.2,48.6*
COc1cccc(C2C(C#N)=C(N)Oc3cc(N)ccc32)c1OC (configuration not stated),16.5,0.6,0.1,2.4
Cc1cc(Br)ccc1OCC(=O)Nc1ccc(Cl)cn1,17.2,0.1,0.2,-24.6
CCc1cccc2c1N=C/C2=C\c1c(O)n(Cc2ccco2)c(=O)[nH]c1=O,58.1*,0.7,-0.6,14.9
Cc1c(C(=O)OCC(C)C)[nH]c2c1C(=O)CC(c1ccco1)C2 (configuration not stated),3.2,1.8,-0.4,48.8*
Cc1ccc(C2C(C#N)=C(N)Oc3c2ccc2cccnc32)cc1 (configuration not stated),-0.2,1.6,0.0,37.4*
CC1=C(C#N)C(=O)NC(=O)/C1=C\c1ccc(-c2ccc(S(=O)(=O)O)cc2)o1,59.1*,0.0,-0.6,-1.5
COc1ccccc1NS(=O)(=O)c1cc(N=CC2=C(O)CC(C)(C)CC2=O)ccc1C,4.5,0.3,-0.1,3.8
O=c1[nH]c(F)c(Cl)c2c1Oc1ccccc1O2,10.1,0.2,0.1,1.6
O=C(CN1C(=O)c2ccccc2C1=O)N1CCN(Cc2ccc(Cl)cc2)CC1,7.7,0.2,0.1,3.1
O=[N+]([O-])c1ccccc1CN1CCCC1,13.6,0.6,0.0,-8.2
O=C1N=C(N2CCOCC2)S/C1=C\c1ccc(O)cc1,11.2,3.6,0.0,38.7*
O=C(NCCOc1ccc(Cl)cc1)c1cccc(C(=O)NCCOc2ccc(Cl)cc2)c1,7.0,-0.3,-0.1,6.2
CC(=O)N(C)c1nnc(-c2ccc(C)cc2)s1,0.4,-3.9,0.6,3.7
COc1cc(CNc2ccc3ncc(-c4cccc(O)c4)n3n2)cc(OC)c1OC,25.0,1.2,0.9,-21.3
C/C(=N\NC(=O)C1COc2ccccc2O1)c1ccco1 (configuration not stated),-0.9,-0.9,0.4,39.1*
SMILES,MITF primary,GPR151 activ,FBW7 act,TEAD-YAP block
Cc1cccc(C(=O)Nc2ccc(C)cc2[N+](=O)[O-])c1,8.5,1.1,-0.1,-11.3
COC(=O)c1c(N)n(-c2ccc(F)c(F)c2F)c2nc3ccccc3nc12,-4.2,0.5,0.2,12.4
CC(=O)Nc1ccc(-c2nc3cccnc3s2)cc1,12.4,-3.6,-0.1,47.0*
Cc1oc2cc(O)cc(O)c2c(=O)c1-c1ccc2c(c1)OCCCO2,7.1,0.4,-0.1,43.5*
Cc1nc(-n2nc(C3CC3)cc2NC(=O)c2ccc(F)cc2)[nH]c(=O)c1C,-6.0,-1.8,0.0,4.5
CC1CCCN(c2ncnc3c2c(-c2ccccc2)cn3-c2ccc(F)cc2)C1 (configuration not stated),2.0,-0.1,0.3,9.2
CN(C)c1ccc(C2N=C(c3ccccc3)NO2)cc1 (configuration not stated),8.1,-4.0,0.0,34.8*
Cc1ccc(C(=O)Nc2ccc(C(=O)N3CCCCC3)cc2)cc1,11.6,-2.2,3.4*,-17.6
COc1ccc(-c2nc(Nc3ccc(Oc4ccccc4)cc3)nc(OC)n2)cc1,15.7,2.3,0.1,2.6
CCC(C)c1ccc(NC(=O)CSc2nncs2)cc1 (configuration not stated),-3.4,1.0,0.0,-43.6
CC(=O)c1[nH]c(C)c(C(C)=O)c1C,-6.4,-0.6,-0.1,-5.9
CC(C)(C)NC(=O)Cn1nc2c3ccccc3nc(C3CC3)n2c1=O,-1.4,-0.8,0.0,43.8*
N#Cc1cc([N+](=O)[O-])ccc1Sc1nnnn1-c1ccccc1,5.9,1.2,-0.1,45.9*
Cc1nc2ccccn2c1C(=O)NCc1ccccc1Oc1ccccc1,20.6,-1.0,1.9*,3.2
